Experimental data: PubChem BioAssay (NCATS)
Records with an inconclusive call do not appear. Where a call stands in place of a potency, no number is given. Active and inactive are the calls of the source. The call rests on the fitted dose curve; in most records, active means well fitted inhibition curve with a large enough effect; inconclusive means small, poorly fitted or top-dose-only effect; inactive means flat fitted curve, though single readings scatter.

Tests used:
Assay in all cases: qHTS profiling for inhibitors of Plasmodium falciparum proliferation (AID 504749); further: nearly all actives have a fitted effect of over 60% in size
Settings in all cases: P. falciparum in erythrocytes, SYBR Green DNA, 72 h; series mostly up to 28.7 µM
CP335 = system: CP335
In short: (§1)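 P. falciparum-infected erythrocytes (0.3% parasitemia, 2.5% hematocrit final) were exposed to compounds for 72 h at 37 C in 5% CO2, then lysed with SYBR Green buffer overnight at room temperature; parasite DNA fluorescence was normalized to artemisinin and DMSO controls.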

DFO2036 = system: DFO2036
In short: as §1

DIV14 = system: DIV14
In short: as §1

DIV17 = system: DIV17
In short: as §1

DIV30 = system: DIV30
In short: as §1

Dd2 = system: Dd2
In short: as §1

ECU = system: ECU
In short: as §1

FAB9 = system: FAB9
In short: as §1

GB4 = system: GB4
In short: as §1

HB3 = system: HB3
In short: as §1

ICS = system: ICS
In short: as §1

N140 = system: N140
In short: as §1

P93_24 = system: P93_24
In short: as §1

P94_40 = system: P94_40
In short: as §1

PAD = system: PAD
In short: as §1

PC15 = system: PC15
In short: as §1

PC26 = system: PC26
In short: as §1

PC49 = system: PC49
In short: as §1

SC27B = system: SC27B
In short: as §1

JCK = system: JCK
In short: as §1
Potency means the concentration at half of the fitted maximal effect.

Row | SMILES | Potency (CP335) | Potency (DFO2036) | Potency (DIV14) | Potency (DIV17) | Potency (DIV30) | Potency (Dd2) | Potency (ECU) | Potency (FAB9) | Potency (GB4) | Potency (HB3) | Potency (ICS) | Potency (N140) | Potency (P93_24) | Potency (P94_40) | Potency (PAD) | Potency (PC15) | Potency (PC26) | Potency (PC49) | Potency (SC27B) | Potency (JCK)
1 | O=P1(NCCCl)OCCCN1CCCl (stereo unspecified) | inactive | inactive | inactive | inactive | inactive | inactive | inactive | inactive | inactive | inactive | inactive | inactive | inactive | inactive | inactive | inactive | inactive | inactive | inactive | –
2 | CC(=O)[C@H]1CC[C@H]2[C@@H]3CC[C@H]4C[C@H](O)CC[C@]4(C)[C@H]3C(=O)C[C@]12C | inactive | inactive | inactive | inactive | inactive | inactive | inactive | inactive | inactive | inactive | inactive | inactive | inactive | inactive | inactive | inactive | inactive | inactive | inactive | inactive
3 | NCCc1cc(O)c(O)cc1O | inactive | inactive | inactive | inactive | inactive | – | inactive | inactive | inactive | inactive | inactive | inactive | inactive | inactive | inactive | inactive | inactive | inactive | inactive | inactive
4 | CN1C(=S)CN=C(c2ccccc2)c2cc(Cl)ccc21 | inactive | inactive | inactive | inactive | inactive | inactive | inactive | inactive | inactive | inactive | inactive | inactive | inactive | inactive | inactive | inactive | inactive | inactive | inactive | inactive
5 | NCC(CC(=O)O)c1ccc(Cl)cc1 (stereo unspecified) | inactive | inactive | inactive | inactive | inactive | inactive | inactive | inactive | inactive | inactive | inactive | inactive | inactive | inactive | inactive | inactive | inactive | inactive | inactive | inactive
6 | CC(C)=CC1C(C(=O)OCc2cccc(Oc3ccccc3)c2)C1(C)C (stereo unspecified) | inactive | inactive | inactive | inactive | – | – | inactive | inactive | inactive | inactive | – | inactive | inactive | inactive | inactive | inactive | inactive | inactive | inactive | inactive
7 | OCCOc1ccccc1 | inactive | inactive | inactive | inactive | inactive | inactive | inactive | inactive | inactive | inactive | inactive | inactive | inactive | inactive | inactive | inactive | inactive | inactive | inactive | inactive
8 | CC(=O)[C@H]1CC[C@H]2[C@@H]3CC[C@H]4C[C@](C)(O)CC[C@]4(C)[C@H]3CC[C@]12C | inactive | inactive | inactive | inactive | inactive | inactive | inactive | inactive | inactive | inactive | inactive | inactive | inactive | inactive | inactive | inactive | inactive | inactive | inactive | inactive
9 | O=C(NC(O)C(Cl)(Cl)Cl)NC(O)C(Cl)(Cl)Cl (stereo unspecified) | inactive | inactive | inactive | inactive | inactive | inactive | inactive | inactive | inactive | inactive | inactive | inactive | inactive | inactive | inactive | inactive | inactive | inactive | inactive | inactive
10 | Cc1ncc(CNC(=O)N(CCCl)N=O)c(N)n1 | inactive | inactive | inactive | inactive | inactive | inactive | inactive | inactive | inactive | inactive | inactive | inactive | inactive | inactive | inactive | inactive | inactive | inactive | inactive | inactive
11 | CCC(C(N)=O)N1CCCC1=O (stereo unspecified) | inactive | inactive | inactive | inactive | inactive | inactive | inactive | inactive | inactive | inactive | inactive | inactive | inactive | inactive | inactive | inactive | inactive | inactive | inactive | inactive
12 | CCOC(=O)C1(c2ccccc2)CCN(CCC(C#N)(c2ccccc2)c2ccccc2)CC1 | 3.38 µM (active) | 2.82 µM (active) | 4.78 µM (active) | 6.75 µM (active) | 6.75 µM (active) | 8.91 µM (active) | 3.98 µM (active) | – | 3.38 µM (active) | 5.01 µM (active) | 2.24 µM (active) | 3.55 µM (active) | 3.55 µM (active) | 3.16 µM (active) | 2.51 µM (active) | 12.6 µM (active) | 6.75 µM (active) | – | 2.82 µM (active) | –
13 | CC[N+](CC)(CC)CC | inactive | inactive | inactive | inactive | inactive | inactive | inactive | inactive | inactive | inactive | inactive | inactive | inactive | inactive | inactive | inactive | – | inactive | inactive | inactive
